In PubChem BioAssay:
Potency and affinity values are given separately. Results filed as inconclusive are left out. Activity calls are given as the source filed them. Unless noted, the rule behind the calls is not given here.

Key:
[1] = RMG-1 ovarian cancer cell viability loss – cherry-pick, dose response (AID 687029;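 active = signal drop whose fitted half-maximal concentration is at most twice the top valid dose, in every test run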;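 note: cells exposed to compound for 96 hours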); conditions: RMG-1 viability, CellTiterGlo ATP luminescence, 96 h; series mostly up to 35 µM
[2] = IOSE-T80 viability loss, PAX8-independent line – cell-based, cherry-pick, selectivity assay for PAX8 inhibitor project, dose response (AID 687032;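 active = fitted half-maximal concentration for viability loss no higher than twice the top valid dose, in every repeat run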;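 note: cells exposed to compound for 96 h before reading; 0% = neutral control wells and -100% = 2 µM mitoxantrone kill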); conditions: CellTiterGlo ATP luminescence, 96 h; series mostly up to 35 µM
[3] = CMV-driven luciferase expression suppression in HEK293 – cell-based, luminescence, dry powder, counter-screen for Pax8 inhibitor project, dose response (AID 743020;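 active = signal-lowering compounds whose fitted half-maximal concentration is at or below twice the top tested dose in every run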;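 note: HEK293 cells stably expressing the CMV luciferase reporter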); conditions: HEK293 CMV-luciferase reporter, SteadyGlo luminescence, 24 h; series mostly up to 35 µM
[4] = general cell-killing toxicity readout – plate reader, dry powder samples, cytotoxicity control for PAX8 inhibitor project, dose response (AID 743021); conditions: cell line, non-specific cytotoxicity counter-screen; series mostly up to 35 µM
[5] = IGROV1 cell killing – plate reader, dry powder samples, PAX8 inhibitor project, dose response (AID 743043); conditions: IGROV1 ovarian cancer cell cytotoxicity; series mostly up to 35 µM;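 note: more negative means fewer viable cells or more cytotoxicity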
[6] = OVCAR-3 cell viability loss – plate reader, dry powder samples, PAX8 inhibitor project, dose response (AID 743044); conditions: NIH:OVCAR-3 ovarian cancer cell viability
[7] = toxicity toward immortalized ovarian surface epithelium – cell-based, plate reader, dry powder samples, cytotoxicity control for PAX8 inhibitor project, dose response (AID 743045); conditions: IOSE-T80 ovarian epithelial cells; series mostly up to 35 µM;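 note: 0% = neutral control median and -100% = positive control median; more negative values mean more cell killing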
[8] = A2780 cell killing – plate reader, dry powder samples, cytotoxicity control, dose response (AID 743046); conditions: A2780 ovarian cancer cytotoxicity; series mostly up to 35 µM;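 note: 0% = neutral control wells and -100% = cytotoxic reference compound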
[9] = OVCAR8 cell viability loss – plate reader, dry powder samples, PAX8 project, dose response (AID 743197); conditions: series mostly up to 35 µM
[10] = max activity: at 35 µM, hits give low values unless noted, series mostly up to 50 µM

Measured: max activity

C[C@H]1CN([C@@H](C)CO)C(=O)Cc2cc(NC(=O)Nc3ccc4c(c3)OCO4)ccc2O[C@@H]1CN(C)CC1CCCCC1
inactive: [1] | [2] | [3] | [4] | [5] | [6]; [10] -10.1% | [7]

O=C(Nc1ccc(C(F)(F)F)cc1)N1C[C@@H]2N[C@H](C1)C2c1ccc(-c2cccc(F)c2)cc1 (stereo partly specified)
inactive: [1] | [2] | [3] | [4] | [5] | [6]; at 8 µM, hits give low values -9.78% | [6]; at 35 µM, hits give low values -0.968% | [7] | [8] | [9]

C[C@@H]1CCCCO[C@H](CN(C)Cc2ccc(C(F)(F)F)cc2)[C@@H](C)CN([C@@H](C)CO)C(=O)c2cc(NS(=O)(=O)c3ccccc3)ccc2O1
inactive: [1] | [2] | [3] | [4] | [5] | [6]; [10] -9.99% | [7] | [8]

CCCN1[C@H](C(=O)N2CCOCC2)[C@@H](CO)[C@@H]2Cn3c(ccc(/C=C/c4ccccc4)c3=O)[C@@H]21
inactive: [1] | [2] | [3] | [4] | [5] | [6]; [10] -10.3% [at 0.5 µM, hits give low values] | [7] | [8]

C[C@H]1CN([C@@H](C)CO)C(=O)c2c(c3ccccc3n2C)-c2ccccc2CO[C@H]1CN(C)S(=O)(=O)c1ccc(C(F)(F)F)cc1
inactive: [1] | [2] | [3] | [4] | [5] | [6]; [10] -24.4% | [7] | [8]

Cc1ccc(S(=O)(=O)N(C)C[C@H]2OCCCC[C@H](C)Oc3ccc(NS(=O)(=O)c4ccc(Cl)cc4)cc3C(=O)N([C@@H](C)CO)C[C@@H]2C)cc1
inactive: [1] | [2] | [3] | [4] | [5] | [6]; [10] 10.8% [at 2.1 µM, hits give low values] | [7] | [8]

CCCC#Cc1ccc([C@H]2[C@H]3CN(S(=O)(=O)Cc4ccccc4)CCCCN3[C@H]2CO)cc1
inactive: [1] | [2] | [3] | [4] | [5] | [6]; [10] -34.3% | [7] | [8]

COc1cccc(S(=O)(=O)N(C)C[C@@H]2Oc3cc(C4=CCCCC4)ccc3S(=O)(=O)N([C@@H](C)CO)C[C@H]2C)c1
inactive: [1] | [2] | [3] | [4] | [5] | [6]; [10] -34.5% [at 0.5 µM, hits give low values] | [7] | [8]

COc1ccc(CN(C)C[C@@H]2OCCCC[C@H](C)Oc3ccc(NC(=O)Nc4cccc5ccccc45)cc3C(=O)N([C@H](C)CO)C[C@H]2C)cc1
inactive: [1] | [2] | [3] | [4] | [5] | [6]; [10] -16.9% | [7] | [8]

C[C@@H]1CCCCO[C@@H](CN(C)Cc2ccc(Cl)c(Cl)c2)[C@H](C)CN([C@H](C)CO)C(=O)c2cc(NS(=O)(=O)c3ccc(F)cc3)ccc2O1
inactive: [1] | [2] | [3] | [4] | [5] | [6]; [10] -22% | [7] | [8]

Cc1ccc(S(=O)(=O)N(C)C[C@@H]2OCCCC[C@@H](C)Oc3ccc(NS(=O)(=O)c4ccc(Cl)cc4)cc3C(=O)N([C@H](C)CO)C[C@H]2C)cc1
inactive: [1] | [2] | [3] | [4] | [5] | [6]; [10] -13.3% [at 4.2 µM, hits give low values] | [7] | [8]

C[C@@H]1CCCCO[C@@H](CN(C)Cc2ccc(Cl)c(Cl)c2)[C@H](C)CN([C@@H](C)CO)C(=O)c2cc(NS(=O)(=O)c3ccc(Cl)cc3)ccc2O1
inactive: [1] | [2] | [3] | [4] | [5] | [6]; [10] 10.4% [at 0.5 µM, hits give low values] | [7] | [8]

O=C(C[C@H]1C[C@@H]2c3cc(NC(=O)Nc4ccc(C(F)(F)F)cc4)ccc3O[C@@H]2[C@@H](CO)O1)NCCc1ccccc1
inactive: [1] | [2] | [3] | [4] | [5] | [6]; [10] -7.36% [at 8 µM, hits give low values] | [7] | [8]

COc1cccc(S(=O)(=O)Nc2ccc3c(c2)[C@H]2C[C@H](CC(=O)NCc4ccccc4F)O[C@H](CO)[C@H]2O3)c1
inactive: [1] | [2] | [3] | [4] | [5] | [6]; [10] 44.6% [at 0.5 µM, hits give low values] | [7] | [8]

CN1c2ccc(-c3ccccc3)cc2[C@@H]2[C@@H](CCN2C(=O)NC2CCCCC2)[C@@H]1CO
inactive: [1] | [2] | [3] | [4] | [5] | [6]; [10] 7.48% [at 0.26 µM, hits give low values] | [7] | [8]

COc1ccc(CN2[C@H](CO)[C@H]3c4ccccc4NC[C@H]32)cc1
inactive: [1] | [2] | [3] | [4] | [5] | [6]; [10] 26.6% [at 0.5 µM, hits give low values] | [7] | [8]

C[C@@H]1CN([C@@H](C)CO)C(=O)c2cc(NC(=O)Nc3ccc(C(F)(F)F)cc3)ccc2O[C@@H](C)CCCCO[C@@H]1CN(C)Cc1ccccc1
inactive: [1] | [2] | [3] | [4] | [5] | [6]; [10] -20.5% [at 16 µM, hits give low values] | [7] | [8]

C[C@@H]1CCCCO[C@@H](CN(C)S(=O)(=O)c2cccs2)[C@H](C)CN([C@H](C)CO)C(=O)c2cc(NC(=O)Nc3ccc(C(F)(F)F)cc3)ccc2O1
inactive: [1] | [2] | [3] | [4] | [5] | [6]; [10] 9.36% [at 2.1 µM, hits give low values] | [7] | [8]

C[C@@H]1CN([C@H](C)CO)C(=O)c2cc(NS(=O)(=O)c3ccccc3)ccc2O[C@@H](C)CCCCO[C@H]1CN(C)Cc1ccc(Cl)c(Cl)c1
inactive: [1] | [2] | [3] | [4] | [5] | [6]; [10] 22% [at 0.5 µM, hits give low values] | [7] | [8]

C[C@@H]1CN([C@H](C)CO)C(=O)c2cc(NC(=O)CCCCCC(=O)Nc3ccccc3N)ccc2O[C@@H](C)CCCCO[C@H]1CN(C)Cc1ccc(Cl)c(Cl)c1
inactive: [1] | [2] | [3] | [4] | [5] | [6]; [10] -28.2% | [7] | [8]

Cc1cccc(-c2ccc([C@H]3[C@@H](CO)N4CCCCN(S(=O)(=O)c5cccc(C)c5)C[C@@H]34)cc2)c1
inactive: [1] | [2] | [3] | [4] | [5] | [6]; [10] -13.6% | [7] | [8]

C[C@H](CO)N1C[C@H](C)[C@H](CN(C)Cc2ccc(C(F)(F)F)cc2)OCCCC[C@H](C)Oc2ccc(NC(=O)c3ccccc3)cc2C1=O
inactive: [1] | [2] | [3] | [4] | [5] | [6]; [10] -59.7% | [7] | [8]

COc1ccc(-c2ccc3c(c2)[C@@H]2[C@@H](CCN2C(=O)C2CCCC2)[C@H](CO)N3C)cc1
inactive: [1] | [2] | [3] | [4] | [5] | [6]; [10] -19.3% [at 18 µM, hits give low values] | [7] | [8]

Cc1ccc(S(=O)(=O)Nc2ccc3c(c2)C(=O)N([C@H](C)CO)C[C@@H](C)[C@H](CN(C)S(=O)(=O)c2ccc(Cl)cc2)OCCCC[C@H](C)O3)cc1
inactive: [1] | [2] | [3] | [4] | [5] | [6]; [10] -15.5% | [7] | [8]

O=C(C[C@@H]1CC[C@H]2[C@@H](COC[C@@H](O)CN2Cc2cccc(C(F)(F)F)c2)O1)NCc1ccc(F)cc1
inactive: [1] | [2] | [3] | [4] | [5] | [6]; [10] 13.4% [at 2.1 µM, hits give low values] | [7] | [8]

O=C(C[C@H]1CC[C@@H]2[C@H](COC[C@@H](O)CN2S(=O)(=O)c2cccc(Cl)c2)O1)Nc1ccc(-c2ccccc2)cc1
inactive: [1] | [2] | [3] | [4] | [5] | [6]; [10] -18.4% | [7] | [8]

C[C@@H]1CN([C@@H](C)CO)S(=O)(=O)c2ccc(C#C[C@@H](C)O)cc2O[C@@H]1CN(C)Cc1ccc(-c2ccccc2)cc1
inactive: [1] | [2] | [3] | [4] | [5] | [6]; [10] -11.9% [at 16 µM, hits give low values] | [7] | [8]

COc1ccc(S(=O)(=O)N(C)C[C@H]2OCCCC[C@@H](C)Oc3ccc(NS(=O)(=O)c4c(C)noc4C)cc3C(=O)N([C@H](C)CO)C[C@H]2C)cc1
inactive: [1] | [2] | [3] | [4] | [5] | [6]; [10] -13.5% | [7] | [8]

C[C@@H]1CN([C@@H](C)CO)C(=O)Cc2cc(NC(=O)Nc3ccc(C(F)(F)F)cc3)ccc2O[C@H]1CN(C)Cc1ccc(Oc2ccccc2)cc1
inactive: [1] | [2] | [3] | [4] | [5] | [6]; [10] -19.5% | [7] | [8]

COc1cccc(S(=O)(=O)N(C)C[C@@H]2OCc3ccccc3-c3c(n(C)c4ccccc34)C(=O)N([C@@H](C)CO)C[C@@H]2C)c1
inactive: [1] | [2] | [3] | [4] | [5] | [6]; [10] 23.2% [at 2.1 µM, hits give low values] | [7] | [8]
